target: T1, FLI1 (Homo sapiens, UniProt Q01543 1-452); test: DAPPL (digital affinity profiling via proximity ligation, sequencing); 10 mM Tris-HCl pH 7.5, 50 mM NaCl, 1 mM DTT, 4% glycerol, room temperature, 30 min; GST-TFs on glutathione beads, 16-mer random dsDNA library, 0.1% formaldehyde crosslink after washing; high values mean tight binding; conditions: protein: recombinant; tags: N-terminal GST; dsDNA, one strand shown
T1 sequence: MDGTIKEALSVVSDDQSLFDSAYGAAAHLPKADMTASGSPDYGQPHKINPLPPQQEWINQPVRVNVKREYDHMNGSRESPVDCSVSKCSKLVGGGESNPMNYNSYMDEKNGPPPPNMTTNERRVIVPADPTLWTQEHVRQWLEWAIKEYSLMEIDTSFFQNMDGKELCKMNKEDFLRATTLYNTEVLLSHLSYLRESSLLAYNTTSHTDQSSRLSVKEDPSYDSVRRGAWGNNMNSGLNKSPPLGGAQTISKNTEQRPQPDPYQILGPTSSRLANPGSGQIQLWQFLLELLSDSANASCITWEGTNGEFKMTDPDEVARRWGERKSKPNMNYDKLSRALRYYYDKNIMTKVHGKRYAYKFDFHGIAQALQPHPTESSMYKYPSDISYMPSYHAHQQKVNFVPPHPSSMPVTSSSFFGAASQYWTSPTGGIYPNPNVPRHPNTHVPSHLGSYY
Summary of the method: (§1)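 Pools of DNA-barcoded human transcription factors, expressed in yeast as GST fusions on glutathione beads and combined with a tag-only sample, were incubated with 200 nmole of a 16-mer random double-stranded DNA library. Incubation took 30 min at room temperature in Tris/NaCl/DTT/glycerol buffer and was followed by washing, 0.1% formaldehyde crosslinking, proximity ligation (BsaI/T4 ligase, 1 h, 37 °C), PCR amplification and sequencing on an Illumina NextSeq500. Binding signal is the ratio of a hexamer's read frequency for a factor to its frequency for the tag-only sample.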

Point of comparison: CGATCT, binding signal 1.37 fold enrichment (6-mer frequency, TF over GST control). Against it:
- ATATAC — lower, 1.13 fold enrichment (6-mer frequency, TF over GST control)
- CTTTCC — higher, 2.05 fold enrichment (6-mer frequency, TF over GST control)
- ACGTCT — lower, 1.13 fold enrichment (6-mer frequency, TF over GST control)
- TCTACT — lower, 1.27 fold enrichment (6-mer frequency, TF over GST control)
- TTGGTT — higher, 1.51 fold enrichment (6-mer frequency, TF over GST control)
- GTTCTG — lower, 1.14 fold enrichment (6-mer frequency, TF over GST control)
- ATGGTT — higher, 1.41 fold enrichment (6-mer frequency, TF over GST control)
- TCCTTG — lower, 1.25 fold enrichment (6-mer frequency, TF over GST control)
- CGACTC — the same, 1.37 fold enrichment (6-mer frequency, TF over GST control)
- AAGTCC — lower, 1.21 fold enrichment (6-mer frequency, TF over GST control)
- ATTTAA — lower, 1.24 fold enrichment (6-mer frequency, TF over GST control)
- CCTGAC — higher, 1.49 fold enrichment (6-mer frequency, TF over GST control)
- CCCGAT — lower, 1.29 fold enrichment (6-mer frequency, TF over GST control)
- TAGTAT — lower, 1.25 fold enrichment (6-mer frequency, TF over GST control)
- AAACCT — lower, 1.15 fold enrichment (6-mer frequency, TF over GST control)
- GTCTCG — lower, 1.36 fold enrichment (6-mer frequency, TF over GST control)
- ACTTCA — higher, 1.43 fold enrichment (6-mer frequency, TF over GST control)
- CTCAAT — lower, 1.28 fold enrichment (6-mer frequency, TF over GST control)
- CCAATA — lower, 1.24 fold enrichment (6-mer frequency, TF over GST control)
- GCCTTA — lower, 1.15 fold enrichment (6-mer frequency, TF over GST control)
- GATTCA — lower, 1.11 fold enrichment (6-mer frequency, TF over GST control)
- GCTCCA — lower, 1.23 fold enrichment (6-mer frequency, TF over GST control)
- TCCTTT — higher, 1.64 fold enrichment (6-mer frequency, TF over GST control)
- CATTCT — the same, 1.37 fold enrichment (6-mer frequency, TF over GST control)
- TTCCTG — higher, 2.3 fold enrichment (6-mer frequency, TF over GST control)
- CCTCCT — higher, 1.72 fold enrichment (6-mer frequency, TF over GST control)
- TATGAT — lower, 1.21 fold enrichment (6-mer frequency, TF over GST control)
- AGCTAT — lower, 1.21 fold enrichment (6-mer frequency, TF over GST control)
- TTATGC — lower, 1.34 fold enrichment (6-mer frequency, TF over GST control)
- CTTGCC — lower, 1.29 fold enrichment (6-mer frequency, TF over GST control)
- TATCAT — lower, 1.25 fold enrichment (6-mer frequency, TF over GST control)
- ATTTCA — lower, 1.23 fold enrichment (6-mer frequency, TF over GST control)
- TCTCGA — lower, 1.35 fold enrichment (6-mer frequency, TF over GST control)
- TACGCT — lower, 1.3 fold enrichment (6-mer frequency, TF over GST control)
- CTGCTG — lower, 1.15 fold enrichment (6-mer frequency, TF over GST control)
- GCCTCG — higher, 1.41 fold enrichment (6-mer frequency, TF over GST control)
- TATTGA — lower, 1.1 fold enrichment (6-mer frequency, TF over GST control)
- TTGATA — lower, 1.23 fold enrichment (6-mer frequency, TF over GST control)
- TGGATG — lower, 1.33 fold enrichment (6-mer frequency, TF over GST control)

target: T2, ELK1 (Homo sapiens, UniProt P19419 1-428); test: as above; conditions: protein: recombinant; tags: N-terminal GST; dsDNA, one strand shown
T2 sequence: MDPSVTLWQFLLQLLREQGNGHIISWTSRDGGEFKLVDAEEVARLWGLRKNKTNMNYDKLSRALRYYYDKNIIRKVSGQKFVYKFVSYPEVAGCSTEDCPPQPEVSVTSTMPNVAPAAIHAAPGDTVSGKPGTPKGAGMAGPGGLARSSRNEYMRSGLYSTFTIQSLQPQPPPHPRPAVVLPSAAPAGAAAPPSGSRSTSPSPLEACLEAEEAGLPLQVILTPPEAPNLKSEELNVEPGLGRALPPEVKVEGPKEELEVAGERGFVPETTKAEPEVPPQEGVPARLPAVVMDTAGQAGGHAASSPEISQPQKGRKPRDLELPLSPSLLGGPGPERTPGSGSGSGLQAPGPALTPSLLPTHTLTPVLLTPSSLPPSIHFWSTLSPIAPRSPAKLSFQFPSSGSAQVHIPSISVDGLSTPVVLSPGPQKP
Summary of the method: as §1

Point of comparison: CCCGAT, binding signal 1.17 fold enrichment (6-mer frequency, TF over GST control). Against it:
- ATATAC — higher, 1.24 fold enrichment (6-mer frequency, TF over GST control)
- CTTTCC — higher, 1.9 fold enrichment (6-mer frequency, TF over GST control)
- ACGTCT — higher, 1.2 fold enrichment (6-mer frequency, TF over GST control)
- TCTACT — higher, 1.37 fold enrichment (6-mer frequency, TF over GST control)
- TTGGTT — higher, 1.38 fold enrichment (6-mer frequency, TF over GST control)
- GTTCTG — higher, 1.21 fold enrichment (6-mer frequency, TF over GST control)
- ATGGTT — higher, 1.28 fold enrichment (6-mer frequency, TF over GST control)
- TCCTTG — higher, 1.31 fold enrichment (6-mer frequency, TF over GST control)
- CGACTC — higher, 1.42 fold enrichment (6-mer frequency, TF over GST control)
- AAGTCC — higher, 1.31 fold enrichment (6-mer frequency, TF over GST control)
- ATTTAA — lower, 1.12 fold enrichment (6-mer frequency, TF over GST control)
- CCTGAC — higher, 1.57 fold enrichment (6-mer frequency, TF over GST control)
- TAGTAT — higher, 1.34 fold enrichment (6-mer frequency, TF over GST control)
- AAACCT — lower, 1.01 fold enrichment (6-mer frequency, TF over GST control)
- GTCTCG — higher, 1.37 fold enrichment (6-mer frequency, TF over GST control)
- ACTTCA — higher, 1.41 fold enrichment (6-mer frequency, TF over GST control)
- CTCAAT — higher, 1.2 fold enrichment (6-mer frequency, TF over GST control)
- CCAATA — the same, 1.17 fold enrichment (6-mer frequency, TF over GST control)
- GCCTTA — higher, 1.21 fold enrichment (6-mer frequency, TF over GST control)
- GATTCA — lower, 1.15 fold enrichment (6-mer frequency, TF over GST control)
- GCTCCA — the same, 1.17 fold enrichment (6-mer frequency, TF over GST control)
- TCCTTT — higher, 1.75 fold enrichment (6-mer frequency, TF over GST control)
- CATTCT — higher, 1.33 fold enrichment (6-mer frequency, TF over GST control)
- TTCCTG — higher, 2.3 fold enrichment (6-mer frequency, TF over GST control)
- CCTCCT — higher, 1.45 fold enrichment (6-mer frequency, TF over GST control)
- TATGAT — higher, 1.18 fold enrichment (6-mer frequency, TF over GST control)
- CGATCT — higher, 1.25 fold enrichment (6-mer frequency, TF over GST control)
- AGCTAT — lower, 1.14 fold enrichment (6-mer frequency, TF over GST control)
- TTATGC — higher, 1.34 fold enrichment (6-mer frequency, TF over GST control)
- CTTGCC — the same, 1.17 fold enrichment (6-mer frequency, TF over GST control)
- TATCAT — higher, 1.18 fold enrichment (6-mer frequency, TF over GST control)
- ATTTCA — the same, 1.17 fold enrichment (6-mer frequency, TF over GST control)
- TCTCGA — higher, 1.34 fold enrichment (6-mer frequency, TF over GST control)
- TACGCT — higher, 1.26 fold enrichment (6-mer frequency, TF over GST control)
- CTGCTG — higher, 1.26 fold enrichment (6-mer frequency, TF over GST control)
- GCCTCG — higher, 1.26 fold enrichment (6-mer frequency, TF over GST control)
- TATTGA — lower, 1.16 fold enrichment (6-mer frequency, TF over GST control)
- TTGATA — higher, 1.29 fold enrichment (6-mer frequency, TF over GST control)
- TGGATG — higher, 1.37 fold enrichment (6-mer frequency, TF over GST control)

target: T3, GABPA (Homo sapiens, UniProt Q06546 1-454); test: as above; conditions: protein: recombinant; tags: N-terminal GST; dsDNA, one strand shown
T3 sequence: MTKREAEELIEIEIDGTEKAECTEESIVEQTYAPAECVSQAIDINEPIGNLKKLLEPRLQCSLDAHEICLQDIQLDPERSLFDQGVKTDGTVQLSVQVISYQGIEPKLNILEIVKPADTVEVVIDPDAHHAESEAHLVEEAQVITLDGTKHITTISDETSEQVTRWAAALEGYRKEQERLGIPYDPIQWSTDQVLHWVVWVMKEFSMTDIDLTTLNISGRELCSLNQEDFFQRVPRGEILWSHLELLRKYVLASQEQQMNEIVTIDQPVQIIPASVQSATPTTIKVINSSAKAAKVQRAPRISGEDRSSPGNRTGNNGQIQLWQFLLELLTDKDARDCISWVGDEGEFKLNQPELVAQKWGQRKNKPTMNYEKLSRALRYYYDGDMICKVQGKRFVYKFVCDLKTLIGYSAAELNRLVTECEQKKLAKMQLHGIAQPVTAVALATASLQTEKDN
Summary of the method: as §1

Point of comparison: TAGTAT, binding signal 1.28 fold enrichment (6-mer frequency, TF over GST control). Against it:
- ATATAC — lower, 1.2 fold enrichment (6-mer frequency, TF over GST control)
- CTTTCC — higher, 1.83 fold enrichment (6-mer frequency, TF over GST control)
- ACGTCT — lower, 1.14 fold enrichment (6-mer frequency, TF over GST control)
- TCTACT — higher, 1.43 fold enrichment (6-mer frequency, TF over GST control)
- TTGGTT — higher, 1.45 fold enrichment (6-mer frequency, TF over GST control)
- GTTCTG — lower, 1.16 fold enrichment (6-mer frequency, TF over GST control)
- ATGGTT — the same, 1.28 fold enrichment (6-mer frequency, TF over GST control)
- TCCTTG — lower, 1.25 fold enrichment (6-mer frequency, TF over GST control)
- CGACTC — higher, 1.53 fold enrichment (6-mer frequency, TF over GST control)
- AAGTCC — lower, 1.18 fold enrichment (6-mer frequency, TF over GST control)
- ATTTAA — lower, 1.14 fold enrichment (6-mer frequency, TF over GST control)
- CCTGAC — higher, 1.49 fold enrichment (6-mer frequency, TF over GST control)
- CCCGAT — lower, 1.1 fold enrichment (6-mer frequency, TF over GST control)
- AAACCT — lower, 1.17 fold enrichment (6-mer frequency, TF over GST control)
- GTCTCG — higher, 1.3 fold enrichment (6-mer frequency, TF over GST control)
- ACTTCA — higher, 1.45 fold enrichment (6-mer frequency, TF over GST control)
- CTCAAT — the same, 1.28 fold enrichment (6-mer frequency, TF over GST control)
- CCAATA — lower, 1.25 fold enrichment (6-mer frequency, TF over GST control)
- GCCTTA — lower, 1.26 fold enrichment (6-mer frequency, TF over GST control)

Reference: publication PMC7862700, “An all-to-all approach to the identification of sequence-specific readers for epigenetic DNA modifications on cytosine”
